Source: PubChem BioAssay AID504332 (National Center for Advancing Translational Sciences (NCATS), 2011)
About 31,000 (8.9%) of roughly 350,000 compounds were called active. Not shown: some 15% with an inconclusive outcome. Many of the other results were omitted from the sample, so actives are more common in it than they were. Unmarked numbers belong to inactive results. Calls follow the shape of the dose curve; as a rule, active = well fitted inhibition curve with a large enough effect; inconclusive = small, poorly fitted or top-dose-only effect; inactive = no such curve, though single readings can be large or run the other way.

The compounds below were run against Histone-lysine N-methyltransferase EHMT2 (Homo sapiens) (UniProt Q96KQ7) (assay: qHTS Assay for Inhibitors of Histone Lysine Methyltransferase G9a). Conditions: G9a H3K9 monomethylation, AlphaScreen, 2 h; series mostly up to 59 µM; activity, negative = inhibition: at the top concentration.
Summary of the method: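 Quantitative HTS format: methyltransferase activity on a biotin-tagged H3K9 peptide is measured by AlphaScreen, using a rabbit anti-monomethyl-H3K9 antibody with streptavidin donor and anti-IgG acceptor beads. Final levels are 20 nM enzyme, 500 nM peptide, 20 uM SAM; 2 h RT.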
% is scaled to controls: 0 for no effect and ±100 for the full control effect; potency is read from the fitted curve at half-maximal effect.
Also: nearly all actives have a fitted effect of over 75% in size.

Histone-lysine N-methyltransferase EHMT2 (Homo sapiens), sequence (Q96KQ7 913-1193 limits assumed): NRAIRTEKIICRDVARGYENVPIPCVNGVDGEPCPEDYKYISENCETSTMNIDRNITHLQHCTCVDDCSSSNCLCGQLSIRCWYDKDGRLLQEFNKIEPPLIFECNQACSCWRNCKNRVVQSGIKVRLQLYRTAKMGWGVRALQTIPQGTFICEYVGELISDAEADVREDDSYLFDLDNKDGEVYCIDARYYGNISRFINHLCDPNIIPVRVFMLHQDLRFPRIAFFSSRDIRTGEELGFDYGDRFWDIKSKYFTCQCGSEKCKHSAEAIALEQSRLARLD

SMILES | activity, negative = inhibition | Potency
COCCNCCOCCOc1cccc(OC)c1 | -4.05% [at 102 µM] | 
Cc1ccc(S(=O)(=O)N2CCCCC2)cc1NC(=O)c1cccnc1 | -32.3% [at 102 µM] | 
COc1ccc(OC)c(CNC(=O)c2c3c(nc4ccccc24)C(=O)N(C2CCCCC2)C3)c1 | 8.12% | 
COc1ccc(CNCCCO)cc1OC | 5.75% | 
Cc1n[nH]c(=O)n1-c1ccc(Oc2ccccc2)cc1 | 106% | 
CCOC(=O)CNC(=O)/C(=C\c1ccc(F)cc1)NC(=O)c1ccccc1 | 24.9% [at 12.7 µM] | 
CCc1cc(C(c2ccccc2OC)N2CCOCC2)c(NC(=O)c2ccccc2)s1 (stereo not drawn) | 7.98% [at 0.501 µM] | 
CCN(CC)S(=O)(=O)c1ccc(-c2cn3ccc(C)cc3n2)cc1 | 4.83% [at 0.501 µM] | 
COc1ccccc1C(CNC(=O)c1cccc(S(=O)(=O)Nc2ccc(F)cc2)c1)N(C)C (stereo not drawn) | 17.4% [at 12.7 µM] | 
Cc1nc2nc(SCC(=O)Nc3cccc(F)c3)[nH]c2cc1Br | -6.53% [at 102 µM] | 
CN1C(C(=O)NCC2CC2)CC2Cn3c(nc4ccccc43)C21 (stereo not drawn) | 2.03% [at 2.33 µM] | 
Cc1cccc(C(=O)NCCc2nc3ccccc3n2Cc2ccccc2Cl)c1 | -2.51% | 
COc1cccc(C(=O)OCC(=O)c2[nH]c(C)c(C(C)=O)c2C)c1 | -42.2% [at 12.7 µM] | 
CCCCCn1c(CCNC(=O)c2ccc(F)cc2)nc2ccccc21 | 5.58% | 
Cc1ccccc1N1CC(C(=O)Nc2nnc(SCCC3OCCO3)s2)CC1=O (stereo not drawn) |  | 25.1 µM (active)
CCOC(=O)c1ccc(N2C(=O)CC(N3CCC(C(=O)OCC)CC3)C2=O)cc1 (stereo not drawn) |  | 35.5 µM (active)
FC(F)(F)c1ccc2nnc(-c3c(Cl)cccc3Cl)n2c1 |  | 44.7 µM (active)
CCc1ccccc1NS(=O)(=O)c1ccc2nc(-c3ccccc3)[nH]c2c1 | 1.79% | 
CCc1c(C)nc(N2CCN(Cc3ccccc3)CC2)[nH]c1=O | -41.6% [at 12.7 µM] | 
Cn1c(=O)c2c(nc(Oc3ccc(C#N)cc3)n2Cc2ccc(Cl)cc2Cl)n(C)c1=O | 26.9% | 
COc1ccc(C(=O)NC(=S)NC2CCCCC2)cc1 |  | 39.8 µM (active)
Cc1ccc2nc(N(CCN(C)C)C(=O)C3=COCCO3)sc2c1 |  | 79.4 µM (active)
CC(=O)c1ccc(N2CCN(C(=O)c3ccc(Cl)c(S(=O)(=O)NC4CC4)c3)CC2)c(F)c1 | -35.2% [at 102 µM] | 
CCCCC(=O)Nc1ccc2c(c1)OCCO2 | -36.9% | 

SMILES | activity, negative = inhibition | Potency
CCc1nnc(NC(=O)CCC(=O)N2CCN(c3cc(C)ccc3C)CC2)s1 | 74.2% [at 102 µM] | 
COC(=O)c1ccc(NC(=O)CCc2c(C)nc3c(c(C)nn3-c3ccc(C)cc3)c2C)cc1 | -1.18% | 
O=C(c1ccc2c(c1)N(Cc1ccccc1)C(=O)c1ccccc1S2(=O)=O)N1CCCC1 | -26.6% | 
CCOC(=O)N1CCN(C(c2cccnc2)c2ccc3cccnc3c2O)CC1 (stereo not drawn) |  | 0.316 µM (active)
CCN(CC)c1ccc(NC(=O)CN2CCN(CC(=O)Nc3ccc(Cl)cc3)CC2)cc1 |  | 7.08 µM (active)
Cc1ccc(C)c(N2CCN(C(=O)Cn3nc(C)c4sc5ccccc5c4c3=O)CC2)c1 |  | 12.6 µM (active)
COc1ccccc1N(C)S(=O)(=O)c1ccc(Cl)c(C(=O)Nc2ccncc2)c1 | 9.32% | 
O=C(COC(=O)CNC(=O)C1CCCCC1)Nc1cccc(F)c1 | -1.37% [at 12.7 µM] | 
CCC(Sc1nc2n[nH]c(C)c2c(=N)n1-c1ccccc1Cl)C(=O)N(CC)CC (stereo not drawn) | 20.7% | 
Cc1nnc(N2CCCC(C(=O)NCCN(C)C)C2)c2nn(-c3ccccc3)c(C)c12 (stereo not drawn) | -30.8% | 
CC(C)CC(N=C1NC(C)(C)Cc2ccccc21)C(=O)O (stereo not drawn) | 12.6% | 
COc1ccccc1NC(=O)C1=C(C)Nc2nc(SCC(=O)c3ccc(C)cc3)nn2C1c1ccccc1C (stereo not drawn) | -0.656% | 
COC(=O)c1ccccc1NC(=O)Cn1c(=O)n(-c2cccc(C(F)(F)F)c2)c(=O)c2c(C)c(C)sc21 | -5.38% | 
Brc1ccccc1CN1CCC(Cc2ccccc2)CC1 |  | 44.7 µM (active)
Cc1ccccc1NC(=O)Cc1nc(COC(=O)c2cccnc2Cl)cs1 | -9.65% | 
CC(C)c1cc(C(=O)N/N=C/C(Br)=C/c2ccccc2)n[nH]1 | -9.73% [at 102 µM] | 
O=C(CCCCCn1c(=O)[nH]c2ccccc2c1=O)NCCc1c[nH]c2ccccc12 | -11.9% [at 0.0925 µM] | 
O=C(Nc1ccn(Cc2ccccc2)n1)c1cccc(F)c1 | -8.84% [at 102 µM] | 
COc1c(C)cccc1C(=O)Nc1cc(Cl)ccc1N1CCOCC1 | -5.78% [at 12.7 µM] | 
O=C(NCc1ccccc1CN1CCCC1)C1CCN(S(=O)(=O)c2ccc(Cl)cc2)CC1 | 16% | 
Cc1cc(/C=C2\SC(=Nc3ccc(N4CCOCC4)cc3)N(C)C2=O)c(C)n1-c1cccnc1 |  | 70.8 µM (active)
CCOC(=O)CSc1nc2c(c(=O)n(C)c(=O)n2C)n1Cc1ccccc1F | 2.47% [at 102 µM] | 
COCCn1cnnc1SCC(=O)Nc1cccc(S(=O)(=O)N2CCCCC2)c1 | -9.19% [at 12.7 µM] | 
COc1ccccc1NC(=O)/C=C/C(=O)O | -38.1% [at 102 µM] | 

SMILES | activity, negative = inhibition | Potency
CC(=O)c1cccc(NC(=S)N2CCN(S(C)(=O)=O)CC2)c1 |  | 44.7 µM (active)
O=C(NC(=S)Nc1ccc(Cl)c(C(=O)O)c1)c1cncc(Br)c1 |  | 44.7 µM (active)
Cc1ccc(NC(=O)Nc2sc3nc4n(c(=O)c3c2C)CCC(C)CC4)c(Cl)c1 (stereo not drawn) | 31.6% | 
Cc1cccc(N(Cc2ccccc2)C(=O)c2cc(S(=O)(=O)N3CCOCC3)ccc2F)c1 | -26.9% [at 102 µM] | 
CCCN(CC(=O)Nc1ccccc1C)C(=O)c1cc(=O)[nH]c2ccccc12 | -4.7% [at 102 µM] | 
Cc1ccc(C(=O)NCCc2nnc(SCC(=O)Nc3cccc(C(=O)O)c3)n2C)cc1 | 10.2% [at 0.501 µM] | 
COc1ccc(NC(=O)CN2CCCN(Cc3ccccc3)S2(=O)=O)cc1 | 2.42% | 
COc1ccc(NC(=O)c2sccc2SCC#N)cc1 |  | 7.94 µM (active)
O=[N+]([O-])/C(N=Nc1ccccc1)=N\Nc1ccccc1 |  | 31.6 µM (active)
COc1cccc(CNC(=O)c2ccc3c(Cl)c4c(nc3c2)CCCC4)c1 | -40.5% | 
CC1CCCCC1NC(=O)c1cn(C)c2ccc(S(=O)(=O)N3CCOCC3)cc2c1=O (stereo not drawn) | -4.36% [at 102 µM] | 
CCOCC(=O)Nc1ncc(S(=O)(=O)c2ccc([N+](=O)[O-])cc2)s1 |  | 35.5 µM (active)
CN1CCN(S(=O)(=O)c2ccc(N3CCN(c4ccccc4O)CC3)c([N+](=O)[O-])c2)CC1 |  | 39.8 µM (active)
O=C(CSc1nccn1Cc1ccc(F)cc1)NCc1ccccc1 | -3.68% | 
CCOc1ccccc1NC(=O)Cn1nnc(C(=O)Nc2ccc(C)c(C)c2)c1N | -6.58% | 
COc1ccc(Cl)cc1NC(=O)C1CC(=O)N(c2ccc(F)cc2)C1 (stereo not drawn) | -1.46% [at 12.7 µM] | 
O=C(Nc1c(-c2ccc(F)cc2)nc2ccccn12)c1cccc(F)c1 | 2.37% | 
CCOC(=O)c1c(NC(=O)c2cc(-c3ccc(Cl)cc3)on2)sc2c1CCCC2 |  | 6.31 µM (active)
Cc1cc2nc3n(c2cc1C)CC1CC(C(=O)NCCC(C)C)N(C)C31 (stereo not drawn) | 5.1% [at 12.7 µM] | 
CNS(=O)(=O)c1cccc(C(=O)OCC(=O)N2c3ccccc3NC(=O)C2(C)C)c1 | 10.5% [at 12.7 µM] | 
Cc1ccc(O)c(NC(=O)c2cc(-c3ccc(F)cc3)no2)c1 |  | 8.91 µM (active)
Oc1ccccc1C1=NN(c2ccccc2)C(c2ccccc2)C1 (stereo not drawn) | 99% [at 102 µM] | 
Cc1ccc(S(=O)(=O)c2nnn3c2nc(N2CCN(c4ccccc4F)CC2)c2cc(Cl)ccc23)cc1C | 7.4% | 
O=C(Oc1ccc(F)cc1)N1CCOCC1 | 21.7% | 

SMILES | activity, negative = inhibition | Potency
O=C(CCCn1c(=O)c2cccn2c2cccnc21)NCc1ccc(F)cc1 | 5.33% | 
Cc1cc(C)c(NC(=O)CS(=O)CC(=O)Nc2cccnc2)c(C)c1 (stereo not drawn) | -1.56% [at 102 µM] | 
COc1ccccc1CNC(=O)COn1nnc2ccc(S(=O)(=O)N3CCOCC3)cc21 | -27.8% [at 102 µM] | 
CC1CN(c2nc(-c3ccccc3)nnc2-c2ccccc2)CC(C)O1 (stereo not drawn) | 8.32% [at 102 µM] | 
COc1cc(NC(=O)c2cccnc2SC)cc(OC)c1 | 1.95% [at 102 µM] | 
COc1cc(OC)c(NC(=O)C2CCCN2C(=O)OCc2ccccc2)cc1Cl (stereo not drawn) | 16.8% [at 102 µM] | 
Cc1ccc2[nH]cc(CCCN3C(=O)c4ccccc4C3=O)c2c1 |  | 44.7 µM (active)
Cc1cccc(N2CCN(C(=O)c3cccc(N4C(=O)C5C6C=CC(C6)C5C4=O)c3)CC2)c1C (stereo not drawn) | -4.69% [at 102 µM] | 
O=c1onc(-c2cccs2)n1Cc1ccccc1 | 1.14% [at 12.7 µM] | 
CCOC(=O)[C@H]1[C@H]2COc3ccc(Cl)cc3[C@@H]2N2C(=O)c3cc(C)ccc3NC(=O)[C@@]12C | 28% [at 2.33 µM] | 
COc1ccc(CCN(C(=O)COc2ccccc2)c2nc(-c3ccccc3)cs2)cc1OC | -1.75% | 
COc1ccc(-c2onc(C)c2C)cc1S(=O)(=O)NCc1cccs1 | 1.71% | 
Cc1cc(C(=O)CCC(=O)NNC(=O)c2ccccc2O)c(C)s1 | 16.4% [at 102 µM] | 
CCCCN1C(=O)c2[nH]nc(-c3ccccc3O)c2C1c1cccc(OCc2ccccc2)c1 (stereo not drawn) | -0.0883% | 
CCOC(=O)N1CCc2c(sc3c2C(=O)NC(c2ccccc2F)N3)C1 (stereo not drawn) | 0.769% | 
CC(OC(=O)/C=C/c1ccccc1)C(=O)NC1CCCCC1C (stereo not drawn) | 27.1% [at 12.7 µM] | 
CCc1cccc(C)c1NC(=O)COC(=O)CNC(=O)c1cccs1 | -30.4% [at 102 µM] | 
O=C(O)C1C2C=CC(C2)C1C(=O)NCc1ccccc1 (stereo not drawn) | 1.59% [at 2.33 µM] | 
O=C1C(=O)N(CCN2CCOCC2)C(c2ccccn2)/C1=C(/O)c1ccc(Cl)cc1 (stereo not drawn) |  | 7.94 µM (active)
OCCN1CCN(C(=S)c2ccc(-c3ccccc3)cc2)CC1 |  | 22.4 µM (active)
O=C(c1cccc(F)c1)N1CCN(c2ccc([N+](=O)[O-])c(N3CCCCC3)c2)CC1 | 21.2% [at 0.501 µM] | 
